HEK cytotox = cytotoxic compounds in HEK 293 cells | HEK 293 viability, ATP luminescence (CellTiter-Glo), 48-72 h | Potency, µM (highest dose often 115 µM), most hits filed as inhibitors | actives 6.6% (n = 94,000); also: nearly all actives have a fitted effect of over 60% in size
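Read-out: CellTiter-Glo ATP luminescence. Cells: HEK 293, 250 cells/well. Exposure: 48 or 72 hr, 37 degree Celsius.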
FLuc inh = blocks purified firefly luciferase enzyme activity. P08659. purified P. pyralis luciferase, luminescence, biochemical. Potency, µM (series often up to 115 µM), usual class: inhibitors. actives 2.5% (n = 76,000); also: nearly all actives have a fitted effect of over 65% in size
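Biochemical qHTS: compound (6-point titration) added to 10uM D-luciferin plus 10uM ATP in Tris acetate pH 7.5 buffer with Mg, Tween-20 and BSA, then purified enzyme at 10nM; light output imaged.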
NIH3T3 tox = NIH 3T3 cell cytotoxicity | NIH 3T3 viability, CellTiter-Glo ATP luminescence, 48-72 h | Potency, µM (top dose mostly 96.7 µM), hits mostly inhibitors | actives 4.3% (n = 94,000) | AID 1345082; also: nearly all actives have a fitted effect of over 55% in size
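Viability of NIH 3T3 cells after 48 or 72 hr compound treatment at 37 °C was assessed by CellTiter-Glo, with luminescence imaged following a 10 min room-temperature step.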
NPR1 antag = antagonists of human natriuretic peptide receptor Npr1. HEK293 hNpr1 GloSensor cGMP, ANP-stimulated luminescence. actives 1.6% (n = 76,000). Potency, µM (top dose mostly 46.3 µM), hits mostly inhibitors; calls by dose curve; also: nearly all actives have a fitted effect of over 60% in size
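HEK293 cells stably expressing human Npr1 and cGMP GloSensor pGS-40F, loaded 2 h with 2% GloSensor reagent, given compound 30 min at room temperature. Luminescence read before and 20 min after 0.1 nM hNppA.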
Numbers stand for hits. An excerpt weighted towards active compounds, which were near 11% of everything screened. Unless noted, calls follow the shape of the dose curve; as a rule, active = well fitted curve in the direction sought with a large enough effect; inconclusive = small, poorly fitted or top-dose-only effect, or another doubt; inactive = no such curve, though single readings can be large; an effect the other way counts as inactive or inconclusive.

What do the screens show for `O=C(C[C@@H]1CCNC[C@@H]1Cc1cc(CC2CCCCC2)on1)N1CCC(Cc2ccccc2)CC1`?
HEK cytotox: inconclusive; FLuc inh: inactive; NIH3T3 tox: 25µM; NPR1 antag: inactive

How did CC(=O)N1CCC(N2C(=O)c3c(c(C)nn3-c3ccccc3)C2C)C1 (centres undefined) do in these assays?
HEK cytotox: inactive; NIH3T3 tox: inconclusive

Results for COc1ccccc1-c1nc2cnccn2c1NCCC(=O)N1CCc2ccccc21 ?
HEK cytotox: 20µM; FLuc inh: inactive; NIH3T3 tox: inconclusive; NPR1 antag: inactive

How did CCCC(=O)N1CCN(c2ccnc3ccnn23)CC1 do in these assays?
HEK cytotox: inactive; NIH3T3 tox: inactive

What do the screens show for `COc1cccc(-c2nc(-c3c(C)noc3C)cc3c2cc(C)n3CCN(C)C)c1OC`?
HEK cytotox: inconclusive; FLuc inh: inactive; NIH3T3 tox: inconclusive; NPR1 antag: inactive

Results for O=C(Nc1cccc(C(F)(F)F)c1)N[C@H]1CO[C@H]2[C@@H]1OC[C@@H]2n1cc(CC2CCCCC2)nn1 ?
HEK cytotox: 40µM; FLuc inh: inactive; NIH3T3 tox: inconclusive; NPR1 antag: inconclusive

What do the screens show for `c1ccc(CCCc2noc(-c3ccc(N4CCOCC4)nc3)n2)cc1`?
HEK cytotox: inconclusive; FLuc inh: inactive; NIH3T3 tox: inactive; NPR1 antag: inactive

What do the screens show for `O=c1n(-c2ccc([N+](=O)[O-])cc2)nc2n1CCN(Cc1ccc(C(F)(F)F)cc1)C2`?
HEK cytotox: 35µM; FLuc inh: inactive; NIH3T3 tox: inconclusive; NPR1 antag: 14µM

Results for NCc1ccc(-c2ccc(F)cc2)cc1 ?
HEK cytotox: 100µM; NIH3T3 tox: 89.1µM

What do the screens show for `COc1ccccc1CNC(=O)C1CCCN(c2nccc(Nc3ccccc3OC)n2)C1` (centres undefined)?
HEK cytotox: inconclusive; NIH3T3 tox: 35µM

How did COc1ccc(Cl)cc1C(=O)N1CCN(c2cc(-c3cccs3)[nH]n2)CC1 do in these assays?
HEK cytotox: inconclusive; FLuc inh: inactive; NIH3T3 tox: inconclusive; NPR1 antag: inconclusive

What do the screens show for `COc1ccc(N2CC(c3noc(-c4cc(F)ccc4F)n3)CC2=O)cc1` (centres undefined)?
HEK cytotox: inactive; FLuc inh: inactive; NIH3T3 tox: inactive; NPR1 antag: inactive

What do the screens show for `C[C@H]1CCCN1C(=O)c1nnc(COc2ccc(F)c(F)c2)n1-c1cccnc1`?
HEK cytotox: inconclusive; FLuc inh: inactive; NIH3T3 tox: 25.1µM; NPR1 antag: inactive

How did O=C(Cc1ccc(F)cc1)N1CCN(C(=O)c2nc3cccnc3n(C3CCCC3)c2=O)CC1 do in these assays?
HEK cytotox: inactive; NIH3T3 tox: inconclusive

How did O=C(Nc1ccc2ncnc(N3CCCCC3)c2c1)c1ccccc1Br do in these assays?
HEK cytotox: 45µM; FLuc inh: inactive; NIH3T3 tox: inconclusive; NPR1 antag: inconclusive

Results for COc1cc2c(cc1OC)C(C[C@H]1CN(C(=O)Nc3cccc(Cl)c3)CC[C@H]1CC(=O)O)=NCC2 ?
HEK cytotox: inactive; FLuc inh: inactive; NIH3T3 tox: inactive; NPR1 antag: inactive

How did COc1ncccc1-c1cnc2[nH]cc(CC(=O)Nc3ccccc3C)c2c1 do in these assays?
HEK cytotox: inconclusive; FLuc inh: inactive; NIH3T3 tox: inconclusive; NPR1 antag: inactive

How did O=C1CC2(CCN(C(=O)C3CCCN(C(=O)Cc4ccccn4)C3)CC2)Oc2ccccc2N1 (centres undefined) do in these assays?
HEK cytotox: inactive; NIH3T3 tox: inactive

What do the screens show for `c1cc(-c2cc(-c3cn[nH]c3)c3cncn3c2)cc(N2CCOCC2)c1`?
HEK cytotox: inconclusive; FLuc inh: inactive; NIH3T3 tox: 25µM; NPR1 antag: inactive

Results for Cc1ccc(S(=O)(=O)Nc2ccc(C)n(CC(=O)Nc3ccccc3)c2=O)cc1 ?
HEK cytotox: inactive; FLuc inh: inactive; NIH3T3 tox: inactive; NPR1 antag: inactive

Results for CCCCOc1ccc(-c2nc(C3CC(=O)N(C4CCCCC4)C3)no2)cc1 (centres undefined) ?
HEK cytotox: 45µM; FLuc inh: inactive; NIH3T3 tox: 32µM; NPR1 antag: inconclusive

Results for COc1ccccc1-c1cccc(C(=O)N2CCC[C@H]2C(=O)NCc2ccccc2)c1 ?
HEK cytotox: inconclusive; NIH3T3 tox: inactive

From PubChem
